Screening results as filed in PubChem.
Most compounds without a hit are left out; they make up all but 0.72% or so of the library.
RXFP1 antagonist: qHTS Assay for Antagonists of the Relaxin Receptor RXFP1; Relaxin receptor 1 (Homo sapiens), Q9HBX9; HEK293-RXFP1, relaxin-stimulated cAMP HTRF, 30 min; active compounds read low; activity change, negative = inhibition, % at 57.5 µM; 350,000 tested, 0.59% active;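 active = activity change of -60% or lower, but not beyond a set lower limit; inconclusive = change between -60% and -40%, or beyond the set limit; inactive = change above -40%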; note: % is set by controls: 0 for no effect and ±100 for the full control effect
Target sequence (Q9HBX9 whole entry, looked up): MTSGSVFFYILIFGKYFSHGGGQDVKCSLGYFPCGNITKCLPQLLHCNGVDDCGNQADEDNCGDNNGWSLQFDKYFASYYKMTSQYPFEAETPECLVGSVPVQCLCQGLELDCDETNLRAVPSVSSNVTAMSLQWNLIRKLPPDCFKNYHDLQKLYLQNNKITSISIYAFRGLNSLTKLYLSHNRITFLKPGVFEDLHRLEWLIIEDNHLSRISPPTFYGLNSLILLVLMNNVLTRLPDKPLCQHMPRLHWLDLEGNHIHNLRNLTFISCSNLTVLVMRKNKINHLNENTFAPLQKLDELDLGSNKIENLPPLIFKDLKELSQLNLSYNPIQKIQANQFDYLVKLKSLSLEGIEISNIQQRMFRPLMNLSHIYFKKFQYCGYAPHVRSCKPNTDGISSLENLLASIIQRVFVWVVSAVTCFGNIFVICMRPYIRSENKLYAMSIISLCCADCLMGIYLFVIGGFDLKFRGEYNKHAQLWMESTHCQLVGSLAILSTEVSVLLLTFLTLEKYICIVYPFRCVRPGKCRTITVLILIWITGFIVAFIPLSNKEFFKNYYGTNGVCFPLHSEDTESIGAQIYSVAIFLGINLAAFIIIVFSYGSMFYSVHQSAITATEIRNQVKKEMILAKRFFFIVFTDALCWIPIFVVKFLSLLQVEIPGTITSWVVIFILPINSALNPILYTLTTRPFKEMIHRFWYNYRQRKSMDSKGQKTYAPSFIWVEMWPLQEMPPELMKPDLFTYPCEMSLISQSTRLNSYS
miR-21 reporter: qHTS Assay for Modulators of miRNAs and/orActivators of miR-21. AID 2288, 2010. Potency, µM (doses to about 38.3 µM), inactives show at the highest dose activity change, positive = activation, hits mostly activators. HeLa miR-21 FLuc reporter, luciferase, 48 h. 340,000 tested, under 10 active;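 note: % of control where 0% means no effect; miR-21 action dims this reporter so a rising signal means less miR-21 action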
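Compounds were titrated across several concentrations (up to approximately 40 uM) and incubated 48 hours with HeLa miR-21-FLuc reporter cells (miR-21 target sequence downstream of FLuc, endogenous miR-21). Readout was firefly luciferase luminescence after lytic detection reagent.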
RXFP1 agonist: qHTS Assay for Agonists of the Relaxin Receptor RXFP1; Relaxin receptor 1 (Homo sapiens), Q9HBX9; HEK293T-RXFP1 cAMP TR-FRET, 30 min; response scale: percent of porcine relaxin response, buffer zero; Potency, µM (top dose mostly 57.5 µM), for the others: at the highest dose activation, hits mostly activators; 370,000 tested, 0.3% active; AID 2676, 2010; note: potency is the fitted concentration of half-maximal effect; % is set by controls: 0 for no effect and ±100 for the full control effect; nearly all actives have a fitted effect of over 60% in size
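HEK293 cells stably expressing RXFP1, treated 30 min at 37C with compounds plus PDE4 inhibitor Ro 20174; cAMP measured by HTRF TR-FRET. Normalized to buffer and 29 nM porcine relaxin; EC50 by Hill fit.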
S-ASM inh: Inhibitors of Secretory Acid Sphingomyelinase (S-ASM): qHTS. AID 504937, 2011. placental ASM, HMU-PC fluorogenic substrate, 60 min. Potency, µM (doses to about 57.5 µM), for the others: at the highest dose activity change, negative = inhibition, actives largely listed as inhibitors. Sphingomyelin phosphodiesterase (Homo sapiens), P17405. 340,000 tested, 0.006% active; note: potency is the fitted concentration of half-maximal effect
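Fluorogenic HMU-PC substrate (9 uM final) is turned over by placental ASM in 60 min at 37 C after a 10 min compound preincubation. Reaction ended by alkaline stop (pH 10), with fluorescence read at 386/447 nm.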
Mito fusion yeast: qHTS Assay for Small Molecule Inhibitors of Mitochondrial Division or Activators of Mitochondrial Fusion. S. cerevisiae fusion-defective mutant growth rescue, CellTiterGlo 48 h. Potency, µM (titrated, usually from 46.1 µM), without a hit: top-dose growth rescue (activation), hits mostly activators. 320,000 tested, 0.23% active; note: potency is the fitted concentration of half-maximal effect; % of control where 0% means no effect; nearly all actives have a fitted effect of over 45% in size
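Luminescent cell viability in 1536-well qHTS format served as the measure of rescued growth in ts fusion-mutant S. cerevisiae cultured on non-fermentable YPEG for 48 hours at 37C.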
ERG-DNA inh: qHTS for Small Molecule Inhibitors of the ERG Ets/DNA interaction. fluorescence polarization, His-ERG Ets domain / labelled DNA. Potency, µM (series often up to 76.9 µM), for the others: at the top dose FP activity, negative = inhibition, most hits filed as inhibitors. 370,000 tested, 0.028% active. AID 624246, 2012; active = well fitted inhibition curve with a large enough effect in the polarisation, with a control signal flat; inconclusive = small, poorly fitted or top-dose-only effect, or effect the other way, or a change in a side signal; inactive = no such curve, though single readings can be large or run the other way; the % refers to the polarisation;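 note: polarization taken with two DNA probes labelled with fluorescein and Texas red; potency is the fitted concentration of half-maximal effect; % of control where 0% means no effect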
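His-tagged ERG Ets domain (1 uM in the protein solution; 300mM KCl, 50mM Tris-HCl, 1mM EDTA, 1mM DTT, pH 7.5) received compound, then a probe mix of 5 nM fluorescein-DNA and 100nM Texas-615-DNA. Fluorescence polarization was read for both dyes.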
Numbers without * were called inactive; i = inactive; ? = inconclusive; · = no result given; ! = repeats disagree. Unless noted, calls come from the whole dose curve; as a rule, active = well fitted curve in the direction sought with a large enough effect; inconclusive = small, poorly fitted or top-dose-only effect, or another doubt; inactive = no such curve, though single readings can be large; an effect the other way counts as inactive or inconclusive.

SMILES	RXFP1 antagonist	miR-21 reporter	RXFP1 agonist	S-ASM inh	Mito fusion yeast	ERG-DNA inh
O=C(c1cccc(NS(=O)(=O)c2cccc(C(F)(F)F)c2)c1)N1CCOCC1	5	0%	1%	-2%	4%	0%
Cc1ccc(C)c(CSc2cn(CC(=O)N3CCCC3)c3ccccc23)c1	-74*	-19%	18%	·	·	-3%
O=Cc1cc(Cl)ccc1OCCN1CCC(Cc2ccccc2)CC1	-109*	5%	0%	-2%	-14%	-8%
Cc1ccc(NCc2nc3ccccc3n2CCOc2ccccc2)cc1	-62*!	-3%	5%	-1%	30%	7%
C=CCn1c(SCC(=O)NC2CCCC2)nc2scc(-c3ccco3)c2c1=O	-62*	-2%	1%	-3%	1%	8%
Cc1cc(C)n(CC(=O)Nc2cc(F)ccc2F)c(=O)c1C#N	·	-13%	-1%	·	·	11%
Cc1cnc(NC(=O)c2c(Cl)cnn2C)s1	-7	-8%	1%	0%	-2%	0%
CO[C@@H]1[C@@H](OC)[C@H](C)[C@@](O)(CC(=O)O)O[C@H]1[C@H](C)[C@H]1O[C@@]2(CC[C@@](C)([C@H]3CC[C@@](C)([C@@H]4O[C@@H]([C@H]5O[C@](C)(O)[C@H](C)C[C@@H]5C)C[C@@H]4OC4C[C@H](OC)[C@@H](OC)[C@H](C)O4)O3)O2)C[C@H](O)[C@H]1C (stereo partly specified)	-66*	·	·	·	·	·
Cn1c2cc(B(O)O)sc2c2cnn(Cc3c(F)cccc3F)c(=O)c21	·	·	3%	·	-3%	·
Cc1ccc(N=Cc2cc(Cc3ccccc3Cl)cc([N+](=O)[O-])c2O)c(O)c1	-96*	-4%	-5%	-21%	-29%	1%
O=C(/C=C/c1ccccc1Cl)c1cccnc1	-72*	?	2%	-3%	1%	8%
COc1ccc(NC(=O)c2nc(S(=O)(=O)Cc3ccc(C)cc3)ncc2Cl)cc1	-118*	?	3%	·	·	-3%
OCCN1CCN(c2nc(-c3ccccc3)c3cc(Br)ccc3n2)CC1	-70*	-7%	8%	10%	-34%	16%
CCCOc1ccc(C(=O)Nc2ccc3oc(-c4ccc(N(C)C)cc4)nc3c2)cc1	5	-27%	3.2µM*	·	·	?
COc1ccc(C2=NN(c3ccc(C=O)cc3)C(c3ccccc3)C2)cc1 (stereo unspecified)	-15	9%	6%	i	?	-2%
O=C(Cc1c(F)c(F)c(F)c(F)c1F)Nc1nc(-c2ccccc2)cs1	-65*	-1%	10%	-20%	11µM*	-6%
O=C(c1cnn(-c2cccc(F)c2)c1-n1cccc1)N1CCN(c2ccccc2F)CC1	?	2%	-1%	·	·	4%
COCCn1c(=S)[nH]c2cc(C(=O)N3CCN(c4ccccc4OC)CC3)ccc2c1=O	-112*	0%	0%	-1%	2%	3%
COc1ccc(-c2csc(NC(=O)CN3C(=O)CCC3=O)n2)cc1	-4	3%	1%	-1%	11%	1%
COc1c2ccoc2cc2oc(=O)ccc12	13	·	·	3%	·	6%
Cc1ccc(C)c(NC(=O)c2nc(S(=O)(=O)Cc3ccc(F)cc3)ncc2Cl)c1	-24	?	0%	·	·	0%
O=C(c1ccc(-c2ccccc2)cc1)c1ccc([N+](=O)[O-])cc1	·	-3%	6%	·	2%	·
Cc1ccc(CS(=O)(=O)c2ncc(Cl)c(C(=O)Nc3nnc(C(C)C)s3)n2)cc1	-93*	?	0%	-6%	-37%	-6%
CC(C)(Oc1ccc(Cl)cc1)C(=O)N1CCN(c2ccccn2)CC1	-4	12%	1%	2%	14µM*	4%
COc1ccc(C2CC(c3cccs3)=NN2C(=O)c2ccc(Br)o2)cc1 (stereo unspecified)	-6	-4%	0%	-6%	18µM*	-2%
SMILES	RXFP1 antagonist	miR-21 reporter	RXFP1 agonist	S-ASM inh	Mito fusion yeast	ERG-DNA inh
Clc1ccccc1OCCN1CCC(Cc2ccccc2)CC1	-22	0%	4%	3%	-15%	13%
Brc1ccc2[nH]c3c(c2c1)CCC3	-15	16%	-1%	-4%	-2%	8%
CCOC(=O)c1ccc(NC(=O)CCc2c(C)nc3c(c(C)nn3C(C)(C)C)c2C)cc1	·	?	1%	·	·	-3%
Cc1ccc(Cl)c(Nc2ccccc2C(=O)O)c1Cl	?	-7%	1%	2%	5.2µM*!	-5%
Cc1cc(OCCN2CCN(S(=O)(=O)c3ccccc3F)CC2)ccc1C(C)C	-3	·	3%	-1%	21%	3%
Cc1ccc(Cn2c(CN3CCC(C(=O)NCCc4ccccc4)CC3)cc3ccccc32)cc1	-20	9%	0%	·	·	-4%
O=C(C=Cc1ccccc1O)c1ccccc1O	-66*	·	·	-1%	·	7%
Cc1cc(O)c(CN2CCN(c3ccccc3)CC2)c2oc(=O)cc(C)c12	-8	-28%	18µM*	·	·	-4%
CCC1CN(C(=O)Nc2cc(C)ccc2OC)c2cc(Cl)ccc2O1 (stereo unspecified)	-61*	-2%	-1%	·	·	-3%
O=C1C(Cc2ccccc2)Nc2ncnc(N3CCN(c4ccccc4)CC3)c2N1Cc1ccccc1 (stereo unspecified)	·	·	1%	-1%	14%	13%
CC(=O)Nc1c(Cl)cc(Cl)c2c1Cc1cc(Cl)ccc1-2	-101*	·	·	2%	·	-2%
N#C/C(=C/c1ccc(C(=O)O)cc1)C(=O)NCc1ccccc1	-10	-3%	0%	1%	0%	-7%
O=C1Cc2c([nH]c3ccc(Br)cc23)-c2ccccc2N1	-1	·	·	-1%	7.3µM*	25%
CC(C)c1nc(N2CCN(C(=O)c3ccco3)CC2)c(C#N)c2c1COC(C)(C)C2	-61*	14%	3%	7%	?	-5%
CCCCOc1c(C(=O)Nc2ccccc2)nnn1-c1ccccc1	-87*	-1%	1%	-5%	-7%	4%
O=C(/C=C/c1ccccc1Cl)c1ccccc(=O)c1O	-79*	?	5%	-1%	?	5%
Cc1ccc(CS(=O)(=O)c2ncc(Cl)c(C(=O)Nc3ccc(OC(F)F)cc3)n2)cc1	-66*	?	-1%	-8%	-53%	-2%
